Compound activity: PubChem, National Center for Advancing Translational Sciences (NCATS)
Rows were chosen to be rich in hits. Some 11% of all compounds tested hit in one or more screens of this group.
hNpr1 antagonist = blocks ANP-stimulated signaling of human Npr1 receptor; actives 1.6% (n = 76,000); HEK293 hNpr1 GloSensor cGMP, ANP-stimulated luminescence; Potency, µM (doses to about 46.3 µM), hits mostly inhibitors; P16066; calls by dose curve; also: nearly all actives have a fitted effect of over 60% in size
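Compound pre-incubated 30 min at room temperature on GloSensor-loaded HEK293 cells stably carrying hNpr1 and the pGS-40F cGMP biosensor. Stimulation uses hNppA at 0.1 nM final; luminescence is taken at baseline and 20 min post-agonist.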
HEK293 tox = HEK 293 cell cytotoxicity; HEK 293 viability, ATP luminescence (CellTiter-Glo), 48-72 h; Potency, µM (titrated, usually from 115 µM), actives largely listed as inhibitors; actives 6.6% (n = 94,000); AID 1345083; also: nearly all actives have a fitted effect of over 60% in size
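qHTS cytotoxicity; HEK 293, 250 cells/well; compound pinned; 48 or 72 hr, 37 degree Celsius, 5% CO2, 95% humidity; CellTiter-Glo, 10 min RT; luminescence (ATP).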
3T3 cytotox = kills NIH 3T3 cells; NIH 3T3 viability, CellTiter-Glo ATP luminescence, 48-72 h; Potency, µM (top dose mostly 96.7 µM), most hits filed as inhibitors; actives 4.3% (n = 94,000); also: nearly all actives have a fitted effect of over 55% in size
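NIH 3T3 cells at 400 cells/well received 23 nL of compound by pintool and were incubated 48 or 72 h at 37 °C. Viability was read as ATP-coupled CellTiter-Glo luminescence.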
FLuc inh = Photinus pyralis luciferase inhibition; actives 2.5% (n = 76,000); Potency, µM (highest dose often 115 µM), most hits filed as inhibitors; P08659; purified P. pyralis luciferase, luminescence, biochemical; also: nearly all actives have a fitted effect of over 65% in size
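Cell-free enzyme assay, 10nM P. pyralis luciferase, luciferin and ATP each at 10uM. Inhibition profiled over a 6-point titration, read as luminescence.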
Each line names hits and unclear results; the compound was inactive in the other large screens; ! = not active in a repeat. Unless noted, calls follow the shape of the dose curve; as a rule, active = well fitted curve in the direction sought with a large enough effect; inconclusive = small, poorly fitted or top-dose-only effect, or another doubt; inactive = no such curve, though single readings can be large; an effect the other way counts as inactive or inconclusive.

COc1ccccc1Nc1ccnc(N2CCCC(C(=O)NCc3ccc(F)cc3)C2)n1 (stereo not given)	HEK293 tox 14µM, 3T3 cytotox 20µM (no result: hNpr1 antagonist, FLuc inh)
CC1CCC2(CC1)NC(=O)N(CC(=O)Nc1cccc(F)c1)C2=O (stereo not given)	none
CC(=O)N1CCN(C(=O)c2ccc3nc(-c4ccccn4)oc3c2)CC1	none (no result: hNpr1 antagonist, FLuc inh)
Cc1ccc(C(=O)N2CCC(CCC(=O)N3CCCCC3)CC2)cc1	HEK293 tox inconclusive, FLuc inh 28µM
O=C(c1cccc(Cl)c1)N1CCCC(C(=O)N2CCC(N3CCCC3=O)CC2)C1 (stereo not given)	none (no result: hNpr1 antagonist, FLuc inh)
Cc1ccc(-c2cccc(CN3CCCC3C(=O)NCc3cccc(Cl)c3)c2)cc1Cl (stereo not given)	HEK293 tox 39.8µM, 3T3 cytotox 35.5µM (no result: hNpr1 antagonist, FLuc inh)
O=C(NCCc1ccc(F)cc1)C1CCCN(Cc2cccc(-c3cccs3)c2)C1 (stereo not given)	HEK293 tox 28.2µM!, 3T3 cytotox inconclusive (no result: hNpr1 antagonist, FLuc inh)
COc1cc(-c2cc(C)c3cccc(OC)c3n2)cc2c1OCCN(C(=O)CCN)C2	HEK293 tox inconclusive, 3T3 cytotox 89.1µM
Cc1noc(C)c1[S+](=O)([O-])N1CCN(C(=O)c2nc3cccnc3n(Cc3ccccc3)c2=O)CC1	none (no result: hNpr1 antagonist, FLuc inh)
COc1ccc(C(=O)NC[C@@H]2C=C(C)[C@H](CC(=O)O)C[C@H]2C(C)C)cc1	3T3 cytotox 35µM
Cc1ccc(C2Cn3nnc(C(=O)N4CCC(C(=O)NCc5ccc(F)cc5F)CC4)c3CO2)cc1 (stereo not given)	FLuc inh inconclusive
O=C(c1ccc(F)cc1)N1CCCC2(CNc3ncccc3[S+](=O)([O-])N2)C1 (stereo not given)	none (no result: hNpr1 antagonist, FLuc inh)
O=C(NCCCc1ccccc1F)[C@@]12CNC[C@@H]1CN(Cc1ccccc1)C2	HEK293 tox 44.7µM, 3T3 cytotox 28.2µM
COc1ccc(-c2ccc3ncc(Nc4cccc(F)c4)n3n2)cn1	HEK293 tox 63µM, 3T3 cytotox inconclusive, FLuc inh inconclusive
COc1ccccc1NC(=O)Cn1c(N(C)Cc2ccccc2)nc(C)cc1=O	HEK293 tox inconclusive, 3T3 cytotox inconclusive
CCn1ccc(C(=O)NC2CCN(c3cc(-c4ccccc4)[nH]n3)CC2)n1	3T3 cytotox inconclusive, FLuc inh inconclusive
Cc1ccccc1-c1cnc2[nH]cc(CC(=O)NCCN(C)C)c2c1	HEK293 tox 40µM, 3T3 cytotox inconclusive
O=C(C1CC1)N1CCc2nc(C3CC3)nc(-c3ccc(O)cc3)c2CC1	none (no result: hNpr1 antagonist, FLuc inh)
COc1ccccc1NC(=O)c1cc(-c2ccccc2C(F)(F)F)nc2c1cnn2C	HEK293 tox 45µM, 3T3 cytotox inconclusive (no result: hNpr1 antagonist, FLuc inh)
O=C(NC1CCCc2c1[nH]c1c(Cl)cccc21)C1(c2ccccc2)CCOCC1 (stereo not given)	none
COc1cccc([S+](=O)([O-])N2CCCC(C(=O)N3CCC(N4CCOCC4=O)CC3)C2)c1 (stereo not given)	none (no result: hNpr1 antagonist, FLuc inh)
Cc1ccccc1C(=O)NCCNC(=O)c1ccc(-c2cccc(C(F)(F)F)c2)cc1	HEK293 tox inconclusive (no result: hNpr1 antagonist, FLuc inh)
O=C(NCCc1ccc(Cl)cc1)C1CCCN(c2nccc(Nc3ccccc3F)n2)C1 (stereo not given)	HEK293 tox 22µM, 3T3 cytotox 25µM (no result: hNpr1 antagonist, FLuc inh)
Cn1nc(C2CCN(C(=O)c3ccc4ccccc4n3)CC2)n(-c2ccccc2)c1=O	3T3 cytotox inconclusive (no result: hNpr1 antagonist, FLuc inh)
C#CCNC(=O)c1nc2cccnc2n(Cc2ccc(OC)cc2)c1=O	none (no result: hNpr1 antagonist, FLuc inh)
Cc1cc(=O)n(CC(=O)Nc2ccccc2)c(-c2ccccc2)n1	HEK293 tox inconclusive
COc1cccc(-c2ncc3c(n2)OCCN(c2cccc(C(F)(F)F)c2)C3=O)c1	HEK293 tox inconclusive, 3T3 cytotox inconclusive, FLuc inh 2µM
COc1ccc(S(=O)(=O)Nc2ccc3n(c2=O)C[C@H]2C[C@@H]3CN(C(=O)Nc3cc(OC)cc(OC)c3)C2)cc1	3T3 cytotox 50.1µM
O=C(c1nc2cccnc2n(Cc2ccccc2)c1=O)N1CCOCC1	none (no result: hNpr1 antagonist, FLuc inh)
CN1c2cc(C(=O)N3CCN(c4ccc(Cl)cc4)CC3)ccc2C(=O)N2CCCCC21 (stereo not given)	hNpr1 antagonist inconclusive, HEK293 tox inconclusive
O=C(NCCc1ccc(F)cc1)C1CCCCN1Cc1ccc(-c2ccsc2)cc1 (stereo not given)	HEK293 tox 35µM, 3T3 cytotox 32µM (no result: hNpr1 antagonist, FLuc inh)
CN1CCN(c2ncnc3sc4c(c23)CCN(Cc2ccco2)C4)CC1	none
O=C(c1ccccc1)N1CCC(c2nn(-c3ccccn3)c(=O)[nH]2)CC1	none (no result: hNpr1 antagonist, FLuc inh)
O=C(NCc1ccc(F)cc1)C1c2ccccc2C(=O)N(Cc2ccccc2)C12CCCC2 (stereo not given)	HEK293 tox 40µM, 3T3 cytotox 35µM
CCC(CC)NC(=O)CCC1CCN(C(=O)c2ccc(C)cc2)CC1	FLuc inh 40µM
COc1ccc(OCC2(C)COc3ccc(C(=O)N(C)Cc4ccccc4)cc3N2)cc1 (stereo not given)	HEK293 tox inconclusive, 3T3 cytotox inconclusive
C[S+](=O)([O-])Nc1cccc(-c2cc3c(ccn3Cc3ccncc3)c(N3CCOCC3)n2)c1	3T3 cytotox inconclusive
CNC(=O)c1cc(C2CC2)nc2onc(C3CCCN3C(=O)NC(C)(C)c3ccccc3)c12 (stereo not given)	none (no result: hNpr1 antagonist, FLuc inh)
Nc1cccc(-c2ccc(N3CCOCC3)nn2)c1	hNpr1 antagonist inconclusive, HEK293 tox inconclusive, 3T3 cytotox inconclusive, FLuc inh 3.2µM
CCc1nn(-c2ccc(OC)cc2)c(Oc2ccccc2F)c1CCC(=O)N(CC)CC	HEK293 tox inconclusive, 3T3 cytotox 44.7µM
C[S+](=O)([O-])c1ccc(-c2cc3c(cn2)CN(Cc2ccccc2)CCN3)cc1	HEK293 tox inconclusive, 3T3 cytotox inconclusive, FLuc inh inconclusive
CS(=O)(=O)N(Cc1cccnc1)C1CN(C(=O)C2CCCCC2)C1	none
O=C(c1[nH]nc2c1COc1ccccc1-2)N1CCC(Cc2nncn2CC2CC2)CC1	3T3 cytotox 40µM
C[S+](=O)([O-])c1ccc(-c2cnc3[nH]cc(CC(=O)N4CCOCC4)c3c2)cc1	3T3 cytotox 45µM
Cc1ccc(-c2ccc(CCC(=O)N[C@@H]3CCOC[C@H]3OCC(=O)O)o2)cc1	FLuc inh 25µM
COc1ccc(-c2cc(C(=O)NCC(C)C)c3c(C4CCNC4)nn(C)c3n2)cc1 (stereo not given)	HEK293 tox inconclusive, 3T3 cytotox 20µM (no result: hNpr1 antagonist, FLuc inh)
O=C(NCCc1ccc(F)cc1)C1CN(C2CCCC2)C(=O)N1 (stereo not given)	none (no result: hNpr1 antagonist, FLuc inh)
O=C(CCC1CCN(S(=O)(=O)c2ccccc2)CC1)N1CCCC1	HEK293 tox inconclusive, 3T3 cytotox inconclusive
CCCc1noc(-c2nc(-c3ccc4c(c3)OCO4)no2)n1	FLuc inh 13µM
COc1ccc(C(=O)N2CCCC2C(=O)N2CCC(N3Cc4cccn4C3=O)CC2)cc1 (stereo not given)	none (no result: hNpr1 antagonist, FLuc inh)
C=CCn1cc2c3c(cccc31)[C@H](CC(C)C)N[C@H](C(=O)N1CCOCC1)C2	HEK293 tox 100µM, 3T3 cytotox inconclusive, FLuc inh inconclusive
